Assay outcomes: PubChem, National Center for Advancing Translational Sciences (NCATS)
Shiga inhibitor – Shiga toxin inhibition; AID 2315; inhibition, % at 38.7 µM; Vero cells, Shiga toxin protein synthesis inhibition reporter; 9.2% of 290,000 active; in the data active means inhibition mostly above about 28%, no sharp cut-off; inactive means mostly below about 43%; further: 0% is about no effect
CHX counter – counter-screen hit for Shiga toxin inhibitors, cycloheximide. cell reporter, cycloheximide protein synthesis inhibition counterscreen. max response, %. 12% of 300,000 active. AID 2314; in the data active means max response mostly above about 13%, no sharp cut-off; inactive means mostly below about 14%; further: read at 38.3 µM for the half of the compounds with a filed dose; 0% is about no effect
FBPA Giardia inh – blocks Giardia fructose-bisphosphate aldolase activity; A8B2U2; purified Giardia FBPA; Potency, µM (highest dose often 59.6 µM), for the others: at the highest dose activity, negative = inhibition, actives largely listed as inhibitors; 0.71% of 290,000 active; AID 2451; further: potency means the concentration at half of the fitted maximal effect; on the % scale 0 is the no-effect control and ±100 the full control effect; nearly all actives have a fitted effect of over 55% in size
Target sequence (A8B2U2 whole entry, looked up): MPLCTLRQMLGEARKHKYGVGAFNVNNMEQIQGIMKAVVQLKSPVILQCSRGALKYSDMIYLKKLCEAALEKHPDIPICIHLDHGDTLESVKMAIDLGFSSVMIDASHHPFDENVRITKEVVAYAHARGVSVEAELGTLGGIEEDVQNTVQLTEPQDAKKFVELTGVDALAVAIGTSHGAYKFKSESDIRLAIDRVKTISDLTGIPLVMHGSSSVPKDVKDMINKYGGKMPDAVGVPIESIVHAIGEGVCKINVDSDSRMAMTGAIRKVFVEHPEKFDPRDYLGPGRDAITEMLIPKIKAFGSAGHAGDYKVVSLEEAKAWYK
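Giardia FBPA (40 nM reagent) was preincubated 10 min at RT with compound (up to 57.5 uM final), then substrate plus GAPDH/TPI/NAD/arsenate coupling system with diaphorase/resazurin was added; resorufin fluorescence (525/598 nm) was read after 20 min.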
LmPK inh – inhibitors of Leishmania mexicana pyruvate kinase. Q27686. purified LmPK, Kinase-Glo ATP luminescence, 1 h. Potency, µM (titrated, usually from 57.5 µM), without a hit: at the top dose activity change, negative = inhibition, actives largely listed as inhibitors. 0.37% of 290,000 active; further: potency means the concentration at half of the fitted maximal effect; on the % scale 0 is the no-effect control and ±100 the full control effect
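Pyruvate kinase activity monitored as ATP production (luciferase luminescence). Conditions: 0.1 nM enzyme, 0.5 mM PEP, 0.1 mM ADP, 1 h, RT; normalized against uninhibited and no-enzyme wells.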
TbPYK inhibitor – T. brucei pyruvate kinase inhibition; TbPYK enzyme, Kinase-Glo Plus ATP luminescence, 45 min; Potency, µM (titrated, usually from 76.8 µM), inactives show at the highest dose activity, negative = inhibition, usual class: inhibitors; 0.12% of 410,000 active; further: potency means the concentration at half of the fitted maximal effect; on the % scale 0 is the no-effect control and ±100 the full control effect; nearly all actives have a fitted effect of over 50% in size
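Luminescence from Kinase-Glo Plus, added after a 45-minute room-temperature reaction, served as the end-point read-out. The enzyme and substrate were preincubated with compound before ADP (130 uM final) initiated turnover. Concentration-effect curves came from normalized qHTS data.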
Sm TGR block – S. mansoni TGR enzyme inhibition | Q962Y6 | purified TGR, DTNB reduction, TNB absorbance 405 nm | Potency, µM (titrated, usually from 114 µM), for inactives: top-dose activity change, negative = inhibition, actives largely listed as inhibitors | 3% of 360,000 active; further: potency means the concentration at half of the fitted maximal effect; on the % scale 0 is the no-effect control and ±100 the full control effect; nearly all actives have a fitted effect of over 60% in size
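TGR 20 nM + NADPH 100 uM (dispensed conc.), cpd preinc 15 min RT; start with NADPH (500 uM addition) then DTNB (15 mM addition). Kinetic TNB absorbance, 405 nm filter. Four-parameter Hill fit across titration.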
* = called active by the depositor; u = inconclusive; x = no result given; [ ] = dose if it differs, or a comment. Only a selection was taken, and hits are over-represented in it overall. Unless noted, the call rests on the fitted dose curve; in most records, active means well fitted curve in the direction sought with a large enough effect; inconclusive means small, poorly fitted or top-dose-only effect, or another doubt; inactive means no such curve, though single readings can be large; an effect the other way counts as inactive or inconclusive.

SMILES | Shiga inhibitor | CHX counter | FBPA Giardia inh | LmPK inh | TbPYK inhibitor | Sm TGR block
Cc1nc2cc(-c3cccs3)[nH]n2c(=O)c1C | x | x | x | x | -3% | x
CCCC1c2ccc(C)n2CCN1C(=O)Nc1ccc(F)cc1 (stereo not drawn) | -5 | 2 | -19% | -2% | -8% | 20µM*
Cc1ccc2oc(C(=O)Nc3ccc(S(=O)(=O)Nc4nc(C)cc(C)n4)cc3)cc(=O)c2c1 | x | x | x | x | 1% | 0%
COc1ccc(C2OC(=O)CC2C(=O)NCc2ccc(Cl)cc2)cc1OC (stereo not drawn) | 85* | 34* | 6% | -3% | 2% | -5%
C=CCc1c(C)nc(-c2ccccc2)nc1N/N=C/c1ccncc1 | 30 | 23* | -8% | 6% | 1% | -2%
O=C(Nc1ccc2c(c1)OCCO2)C1CCN(C(=O)c2ccc(Cl)cc2)CC1 | 48* | 30* | 3% | 1% | 1% | 3%
O=C1c2cccc3cccc(c23)C(=O)N1CCCc1n[nH]c(=S)n1-c1ccccc1 | -3 | -3 | 7% | -5% | 7.1µM* | x
COc1ccc(Cl)cc1NC(=O)c1noc2c1CCc1ccccc1-2 | x | x | x | x | 1% | 12%
COc1ccc(NS(=O)(=O)c2cc(NC(=O)CCc3ccccc3)ccc2N2CCOCC2)cc1 | x | x | x | x | -2% | x
Nc1ncnc2c1nc(Br)n2[C@H]1O[C@H]2COP(=O)(O)O[C@H]2[C@@H]1O | x | x | 7% | x | x | x
CCCCc1nn2c(=O)cc(COC(=O)C(C)Oc3ccccc3)nc2s1 (stereo not drawn) | x | x | x | x | -20% | 0%
COC(=O)C1=C(C)NC(=S)NC1c1ccc(N(CCCl)CCCl)cc1Cl (stereo not drawn) | x | x | x | x | -29% | x
Cc1cccc(NC(=O)c2cc3c(n(-c4ccccc4)c2=O)CCCC3=O)n1 | -1 | -4 | u | -2% | -3% | 32µM*
CC(=O)c1cc(NC(=O)c2ccc([N+](=O)[O-])cc2)c(=O)oc1C | 49 | 1 | -6% | -2% | -3% | 22µM*
CC(C)(C)C(=O)COC(=O)c1ccc(O)cc1 | 40* | 11 | 5% | -2% | 0% | 1%
O=C(NC(=C(Cl)Cl)S(=O)(=O)c1ccc(Cl)cc1)c1ccccc1 | 90* | 57* | 1% | 11% | 2% | 3.5µM*
Cc1cc(Oc2ccccc2)nc2ccc(O)cc12 | -10 | 15 | -6% | 2% | x | 0%
COc1ccc(C(=O)Oc2c(CN3CCOCC3)cc(Cl)c3cccnc23)cc1 | -16 | 6 | 10% | 1% | 5% | 4%
O=C(O)c1ccc2c(c1)C(=O)N(c1cccc(-c3nc4ccccc4s3)c1)C2=O | 61* | 49* | 8% | 3% | -4% | 3%
CCOc1ccc(N2C(=O)CC(N)C2=O)cc1 (stereo not drawn) | 5 | -3 | 1% | -2% | -5% | 3.5µM*
COc1ccc2oc(C(=O)N(C)Cc3ccc(OC(F)F)cc3)c(C)c2c1 | 5 | 15 | x | 4% | 4% | 13%
COc1cccc(C(=O)COc2ccc(NC(=O)c3cccs3)cc2)c1 | 20 | 19* | x | -1% | 0% | -6%
N#C/C(=C\c1c(N2CCN(c3ccccc3)CC2)nc2ccccn2c1=O)C(N)=O | 50* | 28* | -13% | 1% | -25% | -15%
C[C@@H](CN(C)C)CN1c2ccccc2CCc2ccccc21 | x | x | 1%[21.7 µM] | x | 5%[33.2 µM] | x
Cc1ccc(CNC(=O)CN2C(=O)C3(SCC(=O)N3c3cc(C)cc(C)c3)c3ccccc32)cc1 (stereo not drawn) | x | x | x | x | 5% | 0%
SMILES | Shiga inhibitor | CHX counter | FBPA Giardia inh | LmPK inh | TbPYK inhibitor | Sm TGR block
COc1ccc(/C=N/NC(=O)c2ccn[nH]2)cc1CSc1ccccn1 | 75* | 65* | -3% | -3% | -8% | 7%
CC(C)NC(=O)C1CCN(C(=O)c2ccc(-c3ccccc3)cc2)CC1 | -5 | -1 | -4% | -4% | 4% | 6%
O=C(Nc1ccc(Cl)cc1)C1C2C=CC3(O2)C1C(=O)N(CCCN1CCCCC1)C3C(=O)NC1CCCCC1 (stereo not drawn) | 8 | -7 | -14% | 2% | 3% | -2%
O=C(CSc1nnc(-c2ccccn2)o1)Nc1ccccc1 | 65* | 20 | -7% | 1% | 2% | x
CCCCCOCC1CC(C/C(C)=N/Nc2nc(-c3ccccc3)cs2)C(=O)O1 (stereo not drawn) | 69* | 27* | -28% | -6% | 9% | 5%
CN(C(=O)c1cccc(COc2ccc(Cl)cc2Cl)c1)c1ccccc1 | 185* | 171* | 5% | 1% | -2% | -3%
CN(C)c1ccc(C(CC(=O)O)NC(=O)c2ccc(Cl)cc2)cc1 (stereo not drawn) | 14 | -1 | 5% | 2% | -5% | 32µM*
CC1CCn2c(nc3cc(C(=O)NCc4ccccc4)ccc32)C1 (stereo not drawn) | x | x | x | x | 0% | 3%
Cn1ccnc1SCC(=O)Nc1cc(Cl)ccc1Cl | x | x | x | x | -3% | 3%
CO/C=C\C=C/c1nnn(-c2ccc(Cl)cc2)n1 | 70* | 41* | -6% | 1% | -7% | 8.9µM*
COc1cccc(C(=O)Nc2nc(-c3nnn(-c4ccccc4C(F)(F)F)c3C)ns2)c1 | x | x | x | x | -2% | -4%
O=C(C1CCN(S(=O)(=O)c2cccnc2)CC1)N1CCN(c2ccccc2Cl)CC1 | 29 | 26* | 5% | -2% | 4% | -12%
O=S(=O)(NCCC1=CCCCC1)c1ccc(OC(F)(F)F)cc1 | x | x | x | x | 3% | -1%
COc1cccc(C=Nc2ccccc2C(=O)Nc2ccccc2)c1O | 77* | 55* | u | -2% | -4% | -11%
CCOc1ccccc1-c1noc(CCCC(=O)Nc2cccc(C(F)(F)F)c2)n1 | x | x | x | x | 0% | 5%
COc1ccc(C(=O)N/C(=C/c2cccs2)C(=O)N2CCN(C)CC2)cc1 | x | x | x | x | -19% | x
CCCOc1ccc(CNC(=O)Cn2ncn3c(cc4sc(CC)cc43)c2=O)cc1 | x | x | x | x | 1% | 10%
C/C(=N\NC(=O)c1ccc([N+](=O)[O-])c(C)c1)c1ccccc1Cl | 57* | 28* | -5% | 2% | -3% | 0%
COc1ccc(NC(=O)c2cc3c(=O)n(Cc4ccco4)ccc3nc2C)cc1 | x | x | x | x | -7% | -21%
C#C[C@]1(O)CC[C@@H]2[C@H]3CCC4=Cc5oncc5C[C@]4(C)[C@@H]3CC[C@@]21C | x | x | 0%[21.7 µM] | x | x | x
Cn1c(=O)oc2cc(S(=O)(=O)NCCC(=O)Nc3ccc(F)cc3F)ccc21 | x | x | x | x | 4% | -3%
COc1ccccc1OCC(=O)Sc1ccc(C)cc1 | -7 | -9 | -2% | 1% | u | 7.1µM*
CCOc1nc(-c2ccccc2)ccc1-c1noc(-c2cccs2)n1 | -7 | -3 | 0% | 3% | 0% | 0%
CCCNC1=C(C)C(=O)C2=C(C1=O)C(COC(N)=O)[C@]1(OC)C3NC3CN21 (stereo partly drawn) | -7 | -2 | u | -5% | 1% | 35µM*
c1ccc(Nc2nc(-c3ccoc3)nc3ccccc23)cc1 | x | x | -10% | x | x | x
O=C(Nc1nc2ccccc2s1)c1ccc(N2CCCCC2)c([N+](=O)[O-])c1 | 102* | 45* | 1% | -1% | 4% | -14%
